Data taken from PubChem BioAssay (NCI).
Compounds without any hit were thinned out: in the full panel of roughly 79,000, 15% have a hit. Unmarked numbers belong to inactive results. Calls of active or inactive are those of the source. Rule as the data show it: active = growth inhibition above about 70%; inactive = the rest.

Columns and labels:
[1] = NCI Yeast Anticancer Drug Screen. Data for the rad50 strain (AID 155);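 also: 0% = growth of vehicle-only cultures of the same strain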; settings: S. cerevisiae rad50 strain growth inhibition, stronger effect = higher value
Procedure, shortened: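 Relative growth inhibition (compound vs vehicle) was measured in yeast with a defined repair-gene alteration.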

[2] = NCI Yeast Anticancer Drug Screen. Data for the mec2-1 strain (AID 157); settings: S. cerevisiae mec2-1 strain, stronger effect = higher value
Procedure, shortened: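 Compounds were applied to mec2-1 yeast cells. Their growth was then compared with that of vehicle-treated cultures to give growth inhibition.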

[3] = NCI Yeast Anticancer Drug Screen. Data for the sgs1 mgt1 strain (AID 161);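 also: 0% = growth of cultures given vehicle only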; settings: S. cerevisiae sgs1 mgt1 strain, stronger effect = higher value
Procedure, shortened: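 Yeast cells carrying a defined DNA-repair defect were exposed to test compounds. Growth inhibition was measured relative to vehicle-treated controls.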

[4] = NCI Yeast Anticancer Drug Screen. Data for the cln2 rad14 strain (AID 165);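 also: 0% = growth equal to vehicle treated cultures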; settings: S. cerevisiae cln2 rad14 strain, stronger effect = higher value
Procedure, shortened: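 Strain: cln2 rad14 yeast, altered in cell cycle control and DNA damage repair. Read-out: growth inhibition vs vehicle.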

[5] = NCI Yeast Anticancer Drug Screen. Data for the bub3 strain (AID 167); settings: S. cerevisiae bub3 mutant strain, stronger effect = higher value
Procedure, shortened: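 Screening used yeast with an engineered genetic alteration affecting cell cycle control. Compound-exposed cultures were compared with vehicle cultures, and reduced growth was taken as inhibition.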

[6] = NCI Yeast Anticancer Drug Screen. Data for the mlh1 rad18 strain (AID 175); settings: S. cerevisiae mlh1 rad18 strain growth inhibition, stronger effect = higher value
Procedure, shortened: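 A repair-deficient yeast strain is exposed to test compound, and growth is scored relative to vehicle-treated controls.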

[7] = at 5.0 µM (retest, dose inferred, filed as 0.5)
[8] = at 50.0 µM (retest, dose inferred, filed as 5.0)

SMILES	growth inhibition [1, 7] [%]	growth inhibition [1, 8]	growth inhibition ([1]; at 50.0 µM)	growth inhibition [2, 7] [%]	growth inhibition [2, 8]	growth inhibition ([2]; at 50.0 µM)	growth inhibition [3, 7] [%]	growth inhibition [3, 8]	growth inhibition ([3]; at 50.0 µM)	growth inhibition [4, 7] [%]	growth inhibition [4, 8]	growth inhibition ([4]; at 50.0 µM)	growth inhibition [5, 7] [%]	growth inhibition [5, 8]	growth inhibition ([5]; at 50.0 µM)	growth inhibition [6, 7] [%]	growth inhibition [6, 8]	growth inhibition ([6]; at 50.0 µM)
CCCCCCCCC1N(C)CCCN1C	-76	97% (active)	99.5% (active)	-51	98% (active)	99.6% (active)	-37	98% (active)	49%	-56	98% (active)	98.3% (active)	-52	98% (active)	99% (active)	-102	98% (active)	99.5% (active)
CN1CCS(=O)(=O)C1=O	3	87% (active)	90.3% (active)	2	93% (active)	95.8% (active)	1	75% (active)	42.8%	10	54%	86.3% (active)	5	94% (active)	98% (active)	1	63%	93.2% (active)
O=Cc1ccc([N+](=O)[O-])o1	36	98% (active)	99.6% (active)	7	99% (active)	99.4% (active)	13	99% (active)	99.6% (active)	-1	85% (active)	98.6% (active)	-3	57%	99.8% (active)	20	99% (active)	99.5% (active)
COc1cc(OC)c(C(c2cc3c(cc2O)OCO3)N2CCOCC2)c(OC)c1 (configuration not stated)	2	99% (active)	57.9%	2	98% (active)	61.1%	-1	98% (active)	50.3%	0	99% (active)	23.7%	5	99% (active)	18.8%	-2	99% (active)	63.2%
CC(=N/NC(=S)NCC(C)C)/C(C)=N\Nc1ccc(Cl)cc1	2	81% (active)	95% (active)	-1	79% (active)	73.2% (active)	1	91% (active)	92.4% (active)	-4	79% (active)	72.8% (active)	-4	82% (active)	93.7% (active)	0	90% (active)	92% (active)
CCc1cc2c(cc1O)CC[C@@H]1[C@@H]2CC[C@]2(C)[C@@H](O)CC[C@@H]12	31	96% (active)	88% (active)	-10	99% (active)	92% (active)	-17	96% (active)	89.3% (active)	9	97% (active)	91% (active)	-39	98% (active)	49.5%	3	97% (active)	85.2% (active)
CCCOc1ccc(/C=N/NC(N)=S)cc1	16	73% (active)	42.1%	0	50%	59.5%	16	74% (active)	69.7%	7	65%	76.5% (active)	-72	70% (active)	63.7%	12	75% (active)	67.3%
CC1=C(C(=O)OCCc2ccc([N+](=O)[O-])cc2)C(c2ccccc2[N+](=O)[O-])C(C(=O)OC(C)C)=C(C)N1 (configuration not stated)	12	93% (active)	69.6%	13	94% (active)	74.3% (active)	1	87% (active)	75.7% (active)	0	80% (active)	68.4%	4	89% (active)	74.6% (active)	10	94% (active)	68%
Oc1ccc2cc(Br)ccc2c1	8	98% (active)	54.1%	0	99% (active)	99% (active)	2	97% (active)	45.1%	-2	98% (active)	56.4%	4	99% (active)	99% (active)	3	99% (active)	98.8% (active)
